# Test results reported in PubChem BioAssay.
# The source made the active and inactive calls.
# Key:
# Albumin (Bos taurus) = Albumin (Bos taurus) (UniProt P02769); test: compounds binding labelled BSA control protein – biochemical, small-molecule microarray, Alexa647 label, 635/667 nm fluorescence, artefact control for SMM control protein annotation, profiling panel (AID 1118); conditions: BSA-A647 binding, fluorescence 635 nm, higher = more signal;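 also: score merges 667 nm emission intensity and signal-to-noise per printed compound spot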
# [1] = probe aXIP binding to arrayed compounds – biochemical, NeuroSMM set, 635/667 nm fluorescence, primary screen (AID 1119); conditions: small-molecule microarray, higher = more signal, called active from +8 up or from −8 down;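 also: probe is the protein aXip251-270 applied at 1 µg/mL to compound-printed slides; binding of probe to printed compounds measured as 667 nm fluorescence plus signal to noise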
# [2] = probe aNOTCH3 binding on compound microarray – biochemical, small-molecule microarray, 635/667 nm fluorescence, primary screen (AID 1120); conditions: higher = more signal;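 also: probe is a biotin-tagged antibody raised against NOTCH3 rather than NOTCH3 protein; score merges spot fluorescence near 667 nm with spot signal to noise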
# [3] = probe aNOTCH2 binding on compound microarray – biochemical, small-molecule microarray, 635/667 nm fluorescence, primary screen (AID 1121); conditions: higher = more signal;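 also: score merges feature fluorescence read at 667 nm with its signal to noise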
# [4] = target: Carbonic anhydrase 2 (Homo sapiens) (UniProt P00918); test: compounds binding carbonic anhydrase 2 – biochemical, small-molecule microarray, Alexa647-labelled CAII, profiling panel (AID 1122); conditions: CAII-A647 binding fluorescence, higher = more signal
# [5] = COS7 lysate on small-molecule microarray, probe aHis, 635 nm (AID 1123); conditions: COS7 cell lysate, fluorescence, higher = more signal;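 also: z-score combines 667nm fluorescence intensity with signal-to-noise per printed compound spot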
# [6] = probe aLAP1 signal on lysate-treated microarray – cell lysate, small-molecule microarray, COS7 lysate, primary screen (AID 1124); conditions: probe aLAP1, fluorescence, higher = more signal;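 also: lysate comes from COS7 cells expressing LAP1 and is applied at 0.3 µg/mL; score merges spot fluorescence near 667 nm with signal-to-noise over triplicate slides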
# Sam68 (KHDRBS1) = test: compounds binding KHDRBS1 protein – biochemical, small-molecule microarray, 635 nm fluorescence, primary screen (AID 1125); conditions: higher = more signal;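 also: score merges 667 nm channel intensity with signal to noise over triplicate slides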
# [7] = system: Chordin-like protein 2 (CHRDL2); test: compounds binding chordin-like 2 – biochemical, small-molecule microarray, 635 nm fluorescence, primary screen (AID 1126); conditions: fluorescence 635 nm, higher = more signal;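 also: printed compound slides probed with Chrdl2 protein at 4 µg/mL for 1 h at 4 C; score merges 667 nm emission intensity with signal to noise over three replicate slides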
# [8] = target: Concanavalin-A (Canavalia ensiformis) (UniProt P02866); test: compounds binding concanavalin A lectin – biochemical, small-molecule microarray, Alexa647 label, 635 nm, artefact control for SMM control protein annotation, primary screen (AID 1127); conditions: ConA-A647 binding fluorescence, higher = more signal;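 also: z combines 667 nm emission intensity with signal-to-noise across three replicate slides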
# [9] = compounds binding Alexa647 anti-His antibody – biochemical, small-molecule microarray, 635 nm fluorescence, artefact control for SMM control protein annotation, primary screen (AID 1128); conditions: higher = more signal;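 also: score merges feature fluorescence with signal-to-noise for each printed compound spot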
# [10] = system: Human papillomavirus type 1a E7 protein (residues 1-88); test: HPV1a E7 small-molecule binders, primary screen, biochemical, small-molecule microarray, residues 1-88, 635 nm (AID 1129); conditions: small-molecule microarray binding, fluorescence 635 nm; higher = more signal
# [11] = target: Focal adhesion kinase 1 (Homo sapiens) (UniProt Q05397); test: PTK2 protein binding on printed compound slides – biochemical, small-molecule microarray, 635/667 nm fluorescence, BSA, DTT, primary screen (AID 1130); conditions: 635 nm fluorescence, higher = more signal;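 also: composite of spot emission at 667 nm and signal to noise over triplicate slides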
# [12] = system: Fibrinogen (Alexa647-labelled); test: Alexa647-fibrinogen binding to printed small molecules – biochemical, small-molecule microarray, 635/667 nm fluorescence, artefact control for SMM control-protein annotation, profiling panel (AID 1131); conditions: fibrinogen-A647 binding fluorescence, higher = more signal;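 also: z-score merges 667 nm fluorescence with per-spot signal-to-noise over triplicate slides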
# [13] = target: Follistatin (Homo sapiens) (UniProt P19883); test: FST protein binding to printed compounds – biochemical, small-molecule microarray, 635/667 nm fluorescence, primary screen (AID 1132); conditions: 635 nm fluorescence, higher = more signal
# [14] = target: Fibroblast growth factor 2 (Homo sapiens) (UniProt P09038); test: basic fibroblast growth factor binding to printed compounds – biochemical, small-molecule microarray, 635/667 nm fluorescence, primary screen (AID 1133); conditions: FGF2, fluorescence 635/667, higher = more signal
# [15] = JC-1 mitochondrial potential readout, lung cancer cells – cell-based, A549, JC-1 fluorescence, basal, 24 h, 100 nL, profiling panel (AID 1138); conditions: higher = more signal;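 also: A549 lung adenocarcinoma cells under basal conditions with no added stimulus; test concentration not given here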
# Lefty1 = Lefty1 protein binding to printed compounds – biochemical, small-molecule microarray, 635/667 nm fluorescence, primary screen (AID 1139); conditions: fluorescence 635/667, higher = more signal
# [16] = system: wheat germ agglutinin (Triticum aestivum), Alexa647-labelled; test: Alexa647-WGA lectin binding to printed small molecules – biochemical, small-molecule microarray, 635/667 nm fluorescence, artefact control for SMM control-protein annotation, profiling panel (AID 1140); conditions: WGA-A647 binding, 635 nm fluorescence, higher = more signal;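 also: score merges 667 nm feature emission with signal to noise over triplicate slides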
# [17] = target: Luciferin 4-monooxygenase (Photinus pyralis) (UniProt P08659); test: inhibition of purified Photinus pyralis luciferase – biochemical, luminescence, purified enzyme, 2006 set, primary screen (AID 1141); conditions: purified firefly luciferase, SteadyGlo luminescence, 30 min; higher = more signal, called active from +8 up or from −8 down;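 also: cell-free assay with purified firefly luciferase at 100 ng per well in PBS; test concentration not given here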
# Sequence of Luciferin 4-monooxygenase (Photinus pyralis) (P08659 whole entry, looked up): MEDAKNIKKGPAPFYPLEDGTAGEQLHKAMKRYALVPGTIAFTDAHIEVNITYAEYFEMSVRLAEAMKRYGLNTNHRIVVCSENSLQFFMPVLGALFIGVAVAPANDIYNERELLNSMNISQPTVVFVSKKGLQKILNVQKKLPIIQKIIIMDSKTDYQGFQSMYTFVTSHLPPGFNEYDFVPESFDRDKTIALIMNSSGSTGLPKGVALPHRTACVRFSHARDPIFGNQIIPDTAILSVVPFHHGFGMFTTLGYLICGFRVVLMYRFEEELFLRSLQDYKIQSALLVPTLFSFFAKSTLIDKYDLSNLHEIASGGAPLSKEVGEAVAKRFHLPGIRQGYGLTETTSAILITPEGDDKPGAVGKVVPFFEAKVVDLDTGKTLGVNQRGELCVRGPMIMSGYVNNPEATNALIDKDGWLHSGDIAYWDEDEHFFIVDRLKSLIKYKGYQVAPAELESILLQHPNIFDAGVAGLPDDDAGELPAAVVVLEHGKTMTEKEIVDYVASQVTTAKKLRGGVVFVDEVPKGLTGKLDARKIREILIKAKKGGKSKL
# Sequence of Albumin (Bos taurus) (P02769 whole entry, looked up): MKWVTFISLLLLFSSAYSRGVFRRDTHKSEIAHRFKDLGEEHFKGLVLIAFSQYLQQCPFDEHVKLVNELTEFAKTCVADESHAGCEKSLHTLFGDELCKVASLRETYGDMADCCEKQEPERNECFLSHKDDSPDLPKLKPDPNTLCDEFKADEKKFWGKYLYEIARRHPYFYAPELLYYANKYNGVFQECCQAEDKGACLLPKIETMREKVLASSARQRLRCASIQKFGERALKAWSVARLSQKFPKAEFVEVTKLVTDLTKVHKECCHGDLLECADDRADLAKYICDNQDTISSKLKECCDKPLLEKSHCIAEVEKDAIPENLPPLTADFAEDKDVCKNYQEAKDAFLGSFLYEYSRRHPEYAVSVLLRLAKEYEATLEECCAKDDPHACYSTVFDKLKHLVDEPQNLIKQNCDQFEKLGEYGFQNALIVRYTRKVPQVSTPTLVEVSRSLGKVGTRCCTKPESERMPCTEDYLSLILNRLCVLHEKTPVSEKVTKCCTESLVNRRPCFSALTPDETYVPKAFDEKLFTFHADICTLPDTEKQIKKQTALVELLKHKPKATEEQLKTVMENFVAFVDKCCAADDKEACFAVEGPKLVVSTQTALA
# Sequence of Fibroblast growth factor 2 (Homo sapiens) (P09038 whole entry, looked up): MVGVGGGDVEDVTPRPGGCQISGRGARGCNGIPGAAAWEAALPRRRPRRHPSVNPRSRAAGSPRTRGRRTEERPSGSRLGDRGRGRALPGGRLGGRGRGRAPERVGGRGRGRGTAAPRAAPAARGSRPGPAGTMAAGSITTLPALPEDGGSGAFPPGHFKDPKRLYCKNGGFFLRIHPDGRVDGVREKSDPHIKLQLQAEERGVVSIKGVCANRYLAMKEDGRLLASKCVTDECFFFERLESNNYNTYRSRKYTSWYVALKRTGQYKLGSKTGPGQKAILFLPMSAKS
# Sequence of Concanavalin-A (Canavalia ensiformis) (P02866 whole entry, looked up): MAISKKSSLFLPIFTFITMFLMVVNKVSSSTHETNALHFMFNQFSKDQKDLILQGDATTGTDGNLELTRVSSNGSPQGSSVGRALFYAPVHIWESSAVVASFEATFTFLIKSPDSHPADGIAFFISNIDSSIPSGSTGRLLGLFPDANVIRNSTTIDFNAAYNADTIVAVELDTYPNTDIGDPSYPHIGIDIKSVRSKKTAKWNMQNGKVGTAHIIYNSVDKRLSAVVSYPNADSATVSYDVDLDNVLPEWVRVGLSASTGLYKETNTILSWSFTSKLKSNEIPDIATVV
# Sequence of Focal adhesion kinase 1 (Homo sapiens) (Q05397 whole entry, looked up): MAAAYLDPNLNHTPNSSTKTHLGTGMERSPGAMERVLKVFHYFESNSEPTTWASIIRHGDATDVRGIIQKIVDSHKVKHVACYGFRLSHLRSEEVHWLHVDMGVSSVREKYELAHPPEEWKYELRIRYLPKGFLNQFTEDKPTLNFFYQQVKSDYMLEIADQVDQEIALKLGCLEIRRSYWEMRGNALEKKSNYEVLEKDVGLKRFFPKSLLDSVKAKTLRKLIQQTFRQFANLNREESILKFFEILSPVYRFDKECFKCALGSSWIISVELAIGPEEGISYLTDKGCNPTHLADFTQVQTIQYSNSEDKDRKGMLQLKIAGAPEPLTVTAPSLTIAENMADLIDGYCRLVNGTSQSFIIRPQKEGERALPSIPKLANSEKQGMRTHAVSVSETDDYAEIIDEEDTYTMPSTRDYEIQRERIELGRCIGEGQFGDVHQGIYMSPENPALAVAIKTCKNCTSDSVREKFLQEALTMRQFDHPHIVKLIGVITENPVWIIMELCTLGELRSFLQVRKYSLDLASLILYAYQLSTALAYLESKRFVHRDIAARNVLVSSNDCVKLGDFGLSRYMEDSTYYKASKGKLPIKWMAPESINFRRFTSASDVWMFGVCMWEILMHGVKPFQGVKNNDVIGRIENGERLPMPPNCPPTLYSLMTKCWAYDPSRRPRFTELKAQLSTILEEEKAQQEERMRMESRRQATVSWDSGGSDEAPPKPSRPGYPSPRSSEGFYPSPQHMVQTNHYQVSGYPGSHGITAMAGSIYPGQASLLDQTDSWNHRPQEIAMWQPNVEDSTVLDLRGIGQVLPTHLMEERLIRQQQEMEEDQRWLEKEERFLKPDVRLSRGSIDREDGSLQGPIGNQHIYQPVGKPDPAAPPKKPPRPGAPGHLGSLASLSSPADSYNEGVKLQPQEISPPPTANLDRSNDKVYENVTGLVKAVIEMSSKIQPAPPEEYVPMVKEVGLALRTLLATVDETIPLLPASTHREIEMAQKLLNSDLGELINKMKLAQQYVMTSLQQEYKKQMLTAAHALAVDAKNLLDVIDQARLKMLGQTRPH
# Sequence of Follistatin (Homo sapiens) (P19883 whole entry, looked up): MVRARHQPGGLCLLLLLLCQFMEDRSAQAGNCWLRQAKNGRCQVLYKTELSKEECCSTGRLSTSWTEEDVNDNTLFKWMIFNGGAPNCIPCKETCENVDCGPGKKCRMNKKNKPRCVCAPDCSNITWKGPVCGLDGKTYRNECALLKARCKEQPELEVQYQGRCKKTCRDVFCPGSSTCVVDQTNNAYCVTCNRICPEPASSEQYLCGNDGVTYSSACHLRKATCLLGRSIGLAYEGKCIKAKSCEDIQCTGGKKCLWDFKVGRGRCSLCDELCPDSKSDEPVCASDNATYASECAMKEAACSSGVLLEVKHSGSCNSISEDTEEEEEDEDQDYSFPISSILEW
SMILES,composite z-score (Albumin (Bos taurus)),composite Z-score [1],composite z-score [2],composite z-score [3],composite z-score [4],composite z-score [5],composite z-score [6],composite z-score (Sam68 (KHDRBS1)),composite z-score [7],composite z-score [8],composite z-score [9],composite z-score [10],composite z-score [11],composite z-score [12],composite z-score [13],composite z-score [14],z-score [15],composite z-score (Lefty1),composite z-score [16],z-score [17]
COC(=O)[C@H](Cc1ccc(O)cc1)N[C@@H](/C=C/C1CC1)[C@H](O)Cc1ccccc1,-0.394,-0.414 (inactive),-0.127,-0.172,-0.231,-0.635,-0.125,0.0476,0.202,-0.407,0.257,-0.506,-0.408,-0.785,0.156,0.0843,0.091,0.389,-0.185,0.209 (inactive)
C=C(CCCC)/C(=C/C[C@H](OC(=O)c1ccncc1)c1cccc(OCCO)c1)c1cnc2ccccc2c1,0.677,-0.12 (inactive),0.211,-0.0649,0.861,1.17,0.423,1.26,0.51,0.831,0.13,1.1,0.469,0.957,1.11,0.688,2.01,1.07,0.851,-0.78 (inactive)
COc1ccc(C(O)C2C=CC3C(=O)N(c4ccccc4)C(=O)C3N2Nc2ccc(C#N)cc2)cc1OCc1ccccc1 (stereo not given),1.06,-0.502 (inactive),0.291,0.131,0.634,2.01,1.17,1.3,-0.333,1.1,1.86,1.21,1.3,0.506,0.636,-0.529,0.399,-0.56,1.15,0.188 (inactive)
COc1ccc([Si](C)(C)[C@H]2[C@H](CCO)O[C@@]3(C(=O)N(Cc4cccc(N5C(=O)c6ccccc6Oc6ccccc65)c4)c4ccccc43)[C@@H]2C)cc1,0.446,0.142 (inactive),-0.0647,-0.147,0.287,0.575,0.755,0.499,-0.122,0.843,0.551,0.838,-0.065,0.327,-0.424,0.649,0.302,-0.351,0.805,0.0939 (inactive)
CN(C)CCCC[C@@H]1NC(=O)[C@H]2C[C@@H](C(=O)O)[C@@H](c3ccc(O)cc3)N2C1=O,0.705,3.89 (inactive),1.65,0.68,0.946,4.01,1.31,1.33,1.48,1.24,3.85,1.31,1.99,1.04,1.52,1.83,-0.447,1.63,1.65,-0.367 (inactive)
